Inconclusive results are not listed. Active and inactive are the calls of the source. Unless noted, calls follow the shape of the dose curve; as a rule, active = well fitted inhibition curve with a large enough effect; inconclusive = small, poorly fitted or top-dose-only effect; inactive = flat fitted curve, though single readings scatter.

Assay [1] is described as follows: qHTS drug screen for cell cycle checkpoint inhibitors in PARPi-resistant BRCA-mutant ovarian cancer cell lines. (AID 1963452; calls by dose curve). The note with it: PEO1/OlaR viability, CellTiter-Glo luminescence, 96 h, stronger effect = lower value. In a few lines: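 PEO1, PEO4 and PEO1/OlaR ovarian cancer cells, 600 per well, exposed 96 h at 37C to a dilution series. Viability read by CellTiter-Glo luminescence, normalized to DMSO and empty wells; activity summarized as Z-AUC.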
(In general: In qHTS, concentration-response curves come from the screen itself.)

The nature of assay [2]: qHTS for identification of novel therapeutic agents for treatment of microphthalmiaassociated transcription factor (MiT) renal cell carcinoma (RCC) (AID 1963991). The note with it: CellTiter-Glo, 48 h, stronger effect = lower value. The essentials: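 Three TFE3-fusion RCC cell lines (UOK109, UOK124, UOK145), 500 cells/well, were exposed to the 1912-compound MIPE 4.0 library for 48 hours at 37 C. Viability was read by CellTiter-Glo luminescence, normalised to DMSO (100%) and empty wells (0%), with 11-concentration curve fits.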

A short description of assay [3]: qHTS profiling for inhibitors of Plasmodium falciparum proliferation (AID 504749).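 Also: 0% = DMSO vehicle and full inhibition = artemisinin control; nearly all actives have a fitted effect of over 60% in size.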 The note with it: P. falciparum in erythrocytes, SYBR Green DNA, 72 h. The essentials:
(§1)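 Parasite proliferation within erythrocytes, 72 h exposure. Endpoint: SYBR Green I fluorescence after overnight lysis at room temperature. Controls: 0.29 uM artemisinin, DMSO.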

Assay [4] has as its system 3D7. Described as above. The following applies: P. falciparum in erythrocytes, SYBR Green DNA, 72 h; series mostly up to 28.7 µM. The essentials: as §1
Assay [5] concerns 7G8. Described as above. The following applies: P. falciparum in erythrocytes, SYBR Green DNA, 72 h; series mostly up to 28.7 µM. The essentials:
as §1

Assay [6] concerns AA1029. The description is as above. The following applies: P. falciparum in erythrocytes, SYBR Green DNA, 72 h; series mostly up to 28.7 µM. In a few lines: as §1
Assay [7] relates to AS120. The description is as above. The note with it: P. falciparum in erythrocytes, SYBR Green DNA, 72 h; series mostly up to 28.7 µM. In a few lines: as §1
In assay [8] the test system is ATS189. The assay is described as above. The following applies: P. falciparum in erythrocytes, SYBR Green DNA, 72 h; series mostly up to 28.7 µM. The essentials: as §1
Assay [9] relates to ATS95. The assay is described as above. The note with it: P. falciparum in erythrocytes, SYBR Green DNA, 72 h; series mostly up to 28.7 µM. The essentials: as §1
Assay [10] deals with C2A. Described as above. The following applies: P. falciparum in erythrocytes, SYBR Green DNA, 72 h; series mostly up to 28.7 µM. The essentials: as §1
Assay [11] relates to CP185. Described as above. The following applies: P. falciparum in erythrocytes, SYBR Green DNA, 72 h; series mostly up to 28.7 µM. In a few lines:
as §1

For assay [12], the system named is CP191. Described as above. The following applies: P. falciparum in erythrocytes, SYBR Green DNA, 72 h; series mostly up to 28.7 µM. The essentials:
as §1

Assay [13] deals with CP192. The assay is described as above. The note with it: P. falciparum in erythrocytes, SYBR Green DNA, 72 h; series mostly up to 28.7 µM. The essentials:
as §1

In assay [14] the test system is CP194. The description is as above. The following applies: P. falciparum in erythrocytes, SYBR Green DNA, 72 h; series mostly up to 28.7 µM. The essentials: as §1
Assay [15] relates to CP201. The description is as above. The following applies: P. falciparum in erythrocytes, SYBR Green DNA, 72 h; series mostly up to 28.7 µM. In a few lines:
as §1

Assay [16] relates to CP203. The assay is described as above. The note with it: P. falciparum in erythrocytes, SYBR Green DNA, 72 h; series mostly up to 28.7 µM. The essentials: as §1
For assay [17], the system named is CP211. The assay is described as above. The note with it: P. falciparum in erythrocytes, SYBR Green DNA, 72 h; series mostly up to 28.7 µM. The essentials:
as §1

Assay [18] concerns CP215. The description is as above. The following applies: P. falciparum in erythrocytes, SYBR Green DNA, 72 h; series mostly up to 28.7 µM. In a few lines:
as §1

Assay [19] has as its system CP217. The assay is described as above. The note with it: P. falciparum in erythrocytes, SYBR Green DNA, 72 h; series mostly up to 28.7 µM. In a few lines: as §1
[20] abbreviates: measured here: PEO1 parental Z-AUC.
Where [21] appears, read: TFE3-RCC UOK109 viability, measured here: UOK109 Z-AUC.
[22] abbreviates: TFE3-RCC viability, measured here: UOK124 Z-AUC.
Where [23] appears, read: TFE3-RCC viability, measured here: UOK145 Z-AUC.
The mark [24] stands for this setting: at 12.8 µM (top of the series), parasite line A.
Where [25] appears, read: at 12.8 µM (top of the series), parasite line B.
The mark [26] stands for this setting: at 28.7 µM (top of the series), parasite line A.
Setting [27] is: at 28.7 µM (top of the series), parasite line B.

`COc1cc(OC)c(C(=O)CCCN2CCCC2)c(OC)c1`: the Z-AUC was 1.29 (inactive) in [1], 0.91 in assay [1] (setting [20]) and 0.794 in assay [1] (measured here: PEO4 Z-AUC). For the same compound, the z-score in [2] (setting [21]) is 1.14; in assay [2] (setting [22]) it was 0.362; in assay [2] (setting [23]) it was -0.41. Further, the activity, negative = inhibition is 17.5% (inactive) in assay [3] (setting [24]) and 11% (inactive) in assay [3] (setting [25]). The Potency result in assay [4], in assay [5], in [6], in assay [7], in [8] and in assay [9] was “inactive” throughout. Also, the Potency entry in assay [10], in assay [11], in assay [12], in [13], in assay [14] and in [15] was “inactive” each time. Further, the Potency result in [16], in assay [17], in assay [18] and in assay [19] was “inactive” throughout.

Turning to `CN1C(C(=O)Nc2ccccn2)=C(O)c2sccc2S1(=O)=O`, the Z-AUC in [1] was 1.5 (inactive); in assay [1] (setting [20]), 1.16; in assay [1] (measured here: PEO4 Z-AUC), 1.02. The z-score in [2] (setting [21]) stood at 1.14; in assay [2] (setting [22]), 0.504; in [2] (setting [23]), 0.557. The activity, negative = inhibition is -2.2% (inactive) in assay [3] (setting [24]) and -4.64% (inactive) in assay [3] (setting [25]). Besides, the Potency entry in assay [4], in assay [5], in assay [6], in [7], in assay [8] and in [9] was “inactive” each time. Moreover, the Potency result in [10], in [11], in [12], in assay [13], in assay [14] and in assay [15] was “inactive” in each case. In addition, the Potency entry in assay [16], in assay [17], in [18] and in assay [19] was “inactive” in each case.

In the case of `Nc1ccc(S(N)(=O)=O)cc1`, the results for the Z-AUC in [1], in assay [1] (setting [20]) and in [1] (measured here: PEO4 Z-AUC) were 0.067 (inactive), 0.495 and 0.56, respectively. Also, the z-score in assay [2] (setting [21]) came out at 1.06; in assay [2] (setting [22]) it was 0.709; in [2] (setting [23]), 1.29. Moreover, the activity, negative = inhibition in assay [3] (setting [26]) was 13.4% (inactive); in assay [3] (setting [27]) it was 14.6% (inactive). Besides, the Potency entry in assay [4], in assay [5], in assay [6], in [7], in assay [8] and in assay [9] was “inactive” throughout. In addition, the Potency result in assay [10], in [11], in assay [12], in assay [13], in assay [14] and in [15] was “inactive” throughout. Besides, the Potency result in assay [17], in [18] and in assay [19] was “inactive” each time.

Turning to `COc1c2occc2cc2ccc(=O)oc12`, the Z-AUC in assay [1] is 0.446 (inactive); in assay [1] (setting [20]) it was 1.07; in assay [1] (measured here: PEO4 Z-AUC) it was 1.02. Also, the z-score in [2] (setting [21]) was -0.0945; in assay [2] (setting [22]), 0.483; in [2] (setting [23]) it was 0.177.

For the compound `O=c1c(O)c(-c2cc(O)c(O)c(O)c2)oc2cc(O)cc(O)c12`, the Z-AUC in assay [1] is 1.5 (inactive); in [1] (setting [20]) it was 1.23; in [1] (measured here: PEO4 Z-AUC) it was 1.17. Also, the figures for the z-score in [2] (setting [21]), in assay [2] (setting [22]) and in assay [2] (setting [23]) were 0.252, 0.375 and -0.367, respectively.

With `Cc1cc2c(s1)Nc1ccccc1N=C2N1CCN(C)CC1`, the Z-AUC was -0.767 (inactive) in assay [1], -0.886 in assay [1] (setting [20]) and -0.45 in assay [1] (measured here: PEO4 Z-AUC). For the same compound, the figures for the z-score in assay [2] (setting [21]), in assay [2] (setting [22]) and in assay [2] (setting [23]) were 0.52, 0.714 and 0.593, respectively. Besides, the values for the activity, negative = inhibition in assay [3] (setting [26]) and in [3] (setting [27]) were 6.07% (inactive) and 8.04% (inactive), respectively. Besides, the Potency entry in assay [4], in assay [6], in assay [7], in assay [8], in assay [9] and in [10] was “inactive” in each case. Moreover, the Potency entry in assay [11], in assay [12], in [13], in assay [14], in assay [15] and in assay [17] was “inactive” each time. Further, the Potency result in assay [18] and in assay [19] was “inactive” in each case.

These data come from PubChem BioAssay (NCATS).
